IL1B secr inh – inhibitors of inflammasome signaling (IL-1 beta secretion); AID 743279; 4.7% of 360,000 active; THP-1 LPS/ATP IL-1B secretion, AlphaLISA, 16 h; active compounds read low; activity change, % at 57.5 µM; in the data active = activity change below about -50%; inconclusive = mostly about -30% to -49%
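THP-1 cells pretreated 1 hr with compounds (up to 57.5 uM final), then stimulated with LPS (250 ng/mL final) plus ATP (1.25 mM final); secreted IL-1B measured by AlphaLISA after 16 hr, decreased signal indicating inhibition.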
HT1080NT lethal – kills 2HG-producing HT-1080-NT fibrosarcoma cells; Potency, µM (doses to about 46.1 µM), inactives show at the highest dose activity, negative = less viability, hits mostly cytotoxic; AID 686970; HT-1080-NT fibrosarcoma viability, CellTiter-Glo ATP luminescence, 48 h; 1.6% of 360,000 active;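 also: NT is the 2HG producing partner of a matched IDH1 knockdown line; potency is read from the fitted curve at half-maximal effect; 0% = DMSO-treated cells and -100% = media-only wells without cells; nearly all actives have a fitted effect of over 55% in size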
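Read-out is CellTiter-Glo luminescence after 10 minutes at room temperature, following 48 hours' compound treatment of HT-1080-NT cells (750 cells/well, RPMI, 5% FBS, 37 degrees C).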
DT40 TDP1 no CPT – qHTS for Inhibitors of human tyrosyl-DNA phosphodiesterase 1 (TDP1): qHTS in cells in absence of CPT | Potency, µM (titrated, usually from 46.2 µM), without a hit: at the highest dose activity change, negative = growth inhibition, usual class: inhibitors | 15% of 420,000 active | DT40 Tdp1-/- hTDP1 cells, no CPT, ATP luminescence, 48 h; also: potency is read from the fitted curve at half-maximal effect; nearly all actives have a fitted effect of over 55% in size
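Luminescent ATP content (CellTiter-Glo) served as the growth readout. Knockout chicken DT40 cells expressing human TDP1 were exposed to compounds without camptothecin for a minimum 48 hr at 37 °C.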
TDP1 cell CPT – DT40-hTDP1 cell growth loss with CPT | chicken DT40 Tdp1-/-;hTDP1 cells + 20 nM CPT, ATP luminescence, 48 h | 12% of 420,000 active | Potency, µM (top dose mostly 46.2 µM), inactives show at the highest dose activity change, negative = growth inhibition, actives largely listed as inhibitors; also: potency is read from the fitted curve at half-maximal effect; nearly all actives have a fitted effect of over 55% in size
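Chicken DT40 Tdp1-/- cells stably complemented with human TDP1 were seeded at 400 cells/well in medium containing 20 nM camptothecin, exposed to pin-transferred compounds, and grown at 37 °C for at least 48 hr. Viability was read as ATP luminescence.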
HT1080 IDH1KD tx – kills HT-1080 cells with IDH1 knockdown; HT-1080 IDH1 knockdown viability, ATP luminescence, 48 h; Potency, µM (series often up to 46.1 µM), without a hit: at the top dose activity, negative = toxicity, most hits filed as cytotoxic; 2% of 360,000 active; AID 686971;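 also: potency is read from the fitted curve at half-maximal effect; 0% = DMSO wells and -100% = cell-free medium wells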
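Assay cells: HT-1080 with IDH1 knockdown, 750 per well, RPMI/5% FBS. Exposure: 48 h at 37 °C following 2 h pre-incubation. Read: CellTiter-Glo luminescence; fitted concentration-response, curve class assigned.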
An asterisk follows results filed as active; i = inactive; ? = inconclusive; . = no result given; [ ] = another dose, or the depositor's remark. Hits are enriched below; roughly 19% of the tested compounds scored in any of these assays. Unless noted, calls follow the shape of the dose curve; as a rule, active = well fitted curve in the direction sought with a large enough effect; inconclusive = small, poorly fitted or top-dose-only effect, or another doubt; inactive = no such curve, though single readings can be large; an effect the other way counts as inactive or inconclusive. Unless noted, % is scaled to controls: 0 for no effect and ±100 for the full control effect.

SMILES | IL1B secr inh | HT1080NT lethal | DT40 TDP1 no CPT | TDP1 cell CPT | HT1080 IDH1KD tx
COc1cc(OC)cc(C(=O)N2CCCC(n3cc(C(=O)NCC(C)C)nn3)C2)c1 (centres undefined) | . | . | -7.4% | 15.6%[9.04 µM] | .
CC(C)c1ccccc1OCC(=O)Nc1ccccc1C(=O)N1CCOCC1 | -10.7 | 13.5% | 16.4µM* | 16.4µM* | 17.8%
COc1ccc2c(c1)C1NC(=S)N[C@@](C)(O2)C1C(=O)Nc1ccccc1 (some centres undefined) | -11.5 | 3.2% | ? | -29.0% | -4.2%
Cc1cc(C)c(S(=O)(=O)N2CCOCC2)c(C)c1N(C)S(=O)(=O)c1ccccc1 | i | -2.8% | ? | -19.6% | 8.0%
CN(C)c1ccc(NC(=O)c2cccc(C(=O)Nc3ccc(N(C)C)cc3)n2)cc1 | -55.9* | -2.5% | 6.51µM* | 9.2µM* | -14.3%
COc1ccc(-c2cnc(C)o2)cc1S(=O)(=O)Nc1ccc(OC(F)(F)F)cc1 | . | . | -17.8% | -23.9% | .
Cc1ccc(S(=O)(=O)Nc2cccc3c2O[C@H](CN(C)C(=O)Nc2ccc(C(F)(F)F)cc2)[C@@H](C)CN([C@H](C)CO)C3=O)cc1 | -10.6 | -8.6% | ? | 16.4µM* | -15.2%
O=C(NCc1cccnc1)c1ccc(N2CCOCC2)c([N+](=O)[O-])c1 | 46.8 | 9.1% | 16.4µM* | ? | 0.6%
CC(=O)Nc1ccc(S(=O)(=O)NC(CC(=O)N(C)Cc2ccccc2)C(C)C)cc1 (centres undefined) | -3.1 | 1.2% | 23.1µM* | 11.6µM* | 11.7%
O=C(C1CCN(S(=O)(=O)c2ccccc2)CC1)N1CCc2ccccc21 | i | 5.6% | -22.1% | -25.3% | 16.4%
CCCCCC(=O)NC(=S)Nc1ccc(N2CCCCC2)c(Cl)c1 | -4.4 | -7.8% | ? | -27.0% | -3.3%
CCOc1ccccc1NC(=S)N1CCN(c2ccccc2F)CC1 | -7.7 | 8.3% | 20.6µM* | ? | 2.7%
O=C(NC1CC2CCC(C1)N2C(=O)NCc1ccccc1)NC12CC3CC(CC(C3)C1)C2 (centres undefined) | -12.9 | 5.7% | ? | -19.2% | 10.5%
CNC(=S)N(CCCO)Cc1cc2cc3c(cc2[nH]c1=O)OCO3 | 3.8 | 0.3% | -2.7% | 2.1% | -9.4%
Cc1ccc(-c2nnc(SCC(=O)CC(=O)Nc3ccccc3)n2-c2ccccc2)cc1 | -16.5 | 1.3% | -0.9% | -2.7% | 2.0%
CCOC(=O)c1sc(NC(=O)CCc2ccccc2)nc1C | -8.7 | -17.2% | 1.16µM* | 1.84µM* | -5.8%
CCN1CCN(c2c(S(=O)(=O)c3ccccc3)cnc3ccc(Cl)cc23)CC1 | . | . | ? | -21.3% | .
C#CCN(C[C@@H]1[C@@H](OC(=O)NCc2ccccc2F)[C@@H](OC(=O)NCc2ccccc2F)CN(C(=O)OC(C)C)N1C(=O)OC(C)C)S(=O)(=O)c1ccc(C)cc1 | -20.3 | -0.3% | 7.31µM* | 7.31µM* | 4.0%
O=C(COC(=O)c1ccc2c(=O)n3c(nc2c1)CCC3)Nc1ccc(OC(F)F)cc1 | 11.0 | 22.3% | 0.0% | 5.1% | 6.1%
CC(=O)c1ccc(OC2(C)CCN(CCOc3ccc(C)cc3)C2)cc1 (centres undefined) | -11.7 | -24.3% | 5.8µM* | 16.4µM* | -5.1%
O=S(=O)(Nc1ccc(S(=O)(=O)Nc2nccs2)cc1)c1ccc2c(c1)OCCO2 | 37.8 | -20.0% | -14.8% | ? | ?
Cc1c(O)ccc(C(=O)CN2CCN(c3ccccc3)CC2)c1O | 9.2 | 11.3% | 23.1µM* | ? | -1.4%
CC(=O)NC1C(OC2OC(CC(O)C3OC([N+]4=CCC(=O)NC4=O)C(O)C3O)C(O)C(O)C2NC(=O)/C=C/CCCCCCCCC(C)C)OC(CO)C(O)C1O (centres undefined) | . | . | 0.0904µM* | 0.114µM* | .
COc1cc(OC)c(NC(=O)Nc2sc3nc4n(c(=O)c3c2C)CCC(C)CC4)cc1Cl (centres undefined) | . | . | 5.8µM* | 5.17µM* | .
COc1ccccc1Cc1c(C2CCCCC2)nc2ccc(Cl)cn12 | -14.3 | ? | 25.9µM* | 23.1µM* | ?
SMILES | IL1B secr inh | HT1080NT lethal | DT40 TDP1 no CPT | TDP1 cell CPT | HT1080 IDH1KD tx
COc1cc(Cl)ccc1OCc1cc(C(=O)N(C)Cc2cccc3cnccc23)no1 | -63.7* | ? | 11.6µM* | 14.6µM* | ?
CCN1/C(=C/c2ccc3ccccc3[n+]2CC)C=Cc2ccccc21 | -55.3* | 6.51µM* | 1.46µM* | 1.64µM* | 8.2µM*
Cc1ccc(NC(=O)c2sc3nc(CCl)[nH]c(=O)c3c2C)c(C)c1 | -86.8* | ? | 14.6µM* | 14.6µM* | ?
CCN(CC(=O)NCc1cccs1)C(=O)c1cccc(S(=O)(=O)Nc2ccc(OC)cc2)c1 | 2.1 | -4.3% | -16.8% | -21.7% | -0.5%
CCCCn1c(-c2cccnc2)n[nH]c1=S | 23.5 | 7.3% | 4.5% | -3.4% | -7.9%
N#CCC(=O)Nn1c(=S)[nH]c2ccccc2c1=O | 42.7 | 2.7% | 10.7% | 14.6% | -0.3%
CC1=C(C(=O)N2CCOCC2)CC(CC(=O)NCCCN(C)C)C(=O)N1CCCN1CCCC1=O (centres undefined) | 47.3 | 5.2% | -14.2% | -5.0% | 20.5%
Cn1cccc1/C=C1\SC(=Nc2cccc(O)c2)NC1=O | 30.4 | ? | 20.6µM* | 20.6µM* | 14.6µM*
Cc1ccc2c(c1)nnn2C1CCN(CC(=O)c2ccc(Cl)cc2)CC1 | 8.1 | 2.1% | -13.0% | -22.7% | 2.8%
CCOC(=O)c1cc2c(=O)n3ccccc3nc2n(Cc2ccco2)c1=NC(=O)c1ccc(C(C)(C)C)cc1 | . | . | -26.9% | -13.0% | .
Cc1occc1-c1nnc(SCC(=O)Nc2nc(C(C)(C)C)cs2)o1 | -0.5 | ? | 10.3µM* | 9.2µM* | ?
CCOC(=O)CC(NC(=O)CCS(=O)(=O)c1ccc2c(c1)n(C)c(=O)c(=O)n2C)c1ccc(C)cc1 (centres undefined) | 0.0 | -2.0% | 0.4% | -8.0% | 9.0%
Cc1ccc(C(=O)N/N=C/c2ccc([N+](=O)[O-])s2)cc1 | -18.7 | ? | 7.31µM* | 8.2µM* | ?
COc1ccc(-c2cc3nc(-c4ccccc4)cc(N4CCN(C(=O)c5ccsc5)CC4)n3n2)cc1 | -18.9 | -0.3% | 5.17µM* | 7.31µM* | -1.3%
Cc1cc2c(cc1C)-n1nnnc1C(N(C)Cc1ccccc1)C(=O)N2 (centres undefined) | 8.4 | -5.9% | 14.6µM* | 20.6µM* | -1.7%
